Residual activity data for one compound are collected here from ChEMBL document CHEMBL2218924, “A broad activity screen in support of a chemogenomic map for kinase signalling research and drug discovery” (Biochem J, 2013).

Molecules are shown by their SMILES.

Assay [1] has as its target T1, Serine/threonine-protein kinase TBK1 (Homo sapiens) (UniProt Q9UHD2).
T1 sequence (whole entry): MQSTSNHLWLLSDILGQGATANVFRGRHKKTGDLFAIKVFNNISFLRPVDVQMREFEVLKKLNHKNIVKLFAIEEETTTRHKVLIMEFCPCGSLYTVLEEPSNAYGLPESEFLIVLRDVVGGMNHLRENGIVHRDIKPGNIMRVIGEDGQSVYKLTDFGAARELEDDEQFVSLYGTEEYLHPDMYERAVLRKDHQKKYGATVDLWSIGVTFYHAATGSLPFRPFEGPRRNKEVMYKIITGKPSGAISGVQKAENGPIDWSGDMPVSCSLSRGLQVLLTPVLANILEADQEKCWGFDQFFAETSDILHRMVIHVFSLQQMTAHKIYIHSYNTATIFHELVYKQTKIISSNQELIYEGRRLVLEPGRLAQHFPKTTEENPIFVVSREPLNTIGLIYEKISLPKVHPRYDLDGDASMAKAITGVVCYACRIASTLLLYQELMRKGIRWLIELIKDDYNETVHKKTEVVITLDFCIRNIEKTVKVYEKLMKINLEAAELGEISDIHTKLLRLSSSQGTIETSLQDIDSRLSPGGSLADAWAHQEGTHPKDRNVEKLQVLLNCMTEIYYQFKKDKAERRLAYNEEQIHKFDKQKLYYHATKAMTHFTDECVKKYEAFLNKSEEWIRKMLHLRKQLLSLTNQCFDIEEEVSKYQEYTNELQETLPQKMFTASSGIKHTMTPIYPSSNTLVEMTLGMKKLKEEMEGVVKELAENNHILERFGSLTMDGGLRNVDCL
As to conditions: at 10 µM.

Assay [2] deals with T2, TGF-beta receptor type-1 (Homo sapiens) (UniProt P36897).
T2 sequence (whole entry): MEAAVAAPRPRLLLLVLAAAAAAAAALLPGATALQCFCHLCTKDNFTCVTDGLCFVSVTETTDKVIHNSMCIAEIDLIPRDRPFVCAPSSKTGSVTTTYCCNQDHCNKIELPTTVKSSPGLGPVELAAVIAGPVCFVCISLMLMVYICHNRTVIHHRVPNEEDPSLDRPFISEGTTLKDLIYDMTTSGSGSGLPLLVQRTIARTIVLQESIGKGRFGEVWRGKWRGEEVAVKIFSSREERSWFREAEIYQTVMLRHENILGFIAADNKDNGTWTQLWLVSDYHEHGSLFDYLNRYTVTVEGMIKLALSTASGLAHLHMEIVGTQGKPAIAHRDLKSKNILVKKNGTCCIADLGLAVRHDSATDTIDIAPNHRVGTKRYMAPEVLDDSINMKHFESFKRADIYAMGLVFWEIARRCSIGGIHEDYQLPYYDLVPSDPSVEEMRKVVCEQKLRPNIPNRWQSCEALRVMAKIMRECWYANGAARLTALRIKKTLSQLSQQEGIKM
As to conditions: at 1 µM.

The target of assay [3] is T2, TGF-beta receptor type-1 (Homo sapiens). As to conditions: at 10 µM.
In assay [4] the target is Insulin-like growth factor 1 receptor (Homo sapiens) (UniProt P08069). The settings on record: at 1 µM.
For assay [5] the target is unchanged. The settings on record: at 10 µM.
In assay [6] the target is T3, Inhibitor of nuclear factor kappa-B kinase subunit alpha (Homo sapiens) (UniProt O15111).
T3 sequence (whole entry): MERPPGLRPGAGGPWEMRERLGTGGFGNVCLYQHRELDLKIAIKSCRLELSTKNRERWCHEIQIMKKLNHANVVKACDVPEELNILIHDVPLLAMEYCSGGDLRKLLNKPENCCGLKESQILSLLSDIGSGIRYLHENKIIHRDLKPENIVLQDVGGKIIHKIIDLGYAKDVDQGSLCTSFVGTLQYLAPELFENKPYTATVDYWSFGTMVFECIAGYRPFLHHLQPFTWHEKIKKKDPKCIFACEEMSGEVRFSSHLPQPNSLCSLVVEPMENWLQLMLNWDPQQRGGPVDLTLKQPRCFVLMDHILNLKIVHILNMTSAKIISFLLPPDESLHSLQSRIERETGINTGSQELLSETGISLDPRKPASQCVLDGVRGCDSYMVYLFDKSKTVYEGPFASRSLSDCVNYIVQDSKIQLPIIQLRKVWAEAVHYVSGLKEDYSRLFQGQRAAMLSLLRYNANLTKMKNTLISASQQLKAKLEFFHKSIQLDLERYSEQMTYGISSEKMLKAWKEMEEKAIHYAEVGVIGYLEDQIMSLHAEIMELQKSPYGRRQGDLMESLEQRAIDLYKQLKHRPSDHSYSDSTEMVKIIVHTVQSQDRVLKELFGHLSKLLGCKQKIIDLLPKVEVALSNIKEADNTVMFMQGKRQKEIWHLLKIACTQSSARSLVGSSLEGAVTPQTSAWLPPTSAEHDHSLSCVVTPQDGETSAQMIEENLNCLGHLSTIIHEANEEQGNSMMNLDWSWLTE
As to conditions: at 1 µM.

For assay [7], the target named is T3, Inhibitor of nuclear factor kappa-B kinase subunit alpha (Homo sapiens). The settings on record: at 10 µM.
In assay [8] the target is T4, Inhibitor of nuclear factor kappa-B kinase subunit beta (Homo sapiens) (UniProt O14920).
T4 sequence (whole entry): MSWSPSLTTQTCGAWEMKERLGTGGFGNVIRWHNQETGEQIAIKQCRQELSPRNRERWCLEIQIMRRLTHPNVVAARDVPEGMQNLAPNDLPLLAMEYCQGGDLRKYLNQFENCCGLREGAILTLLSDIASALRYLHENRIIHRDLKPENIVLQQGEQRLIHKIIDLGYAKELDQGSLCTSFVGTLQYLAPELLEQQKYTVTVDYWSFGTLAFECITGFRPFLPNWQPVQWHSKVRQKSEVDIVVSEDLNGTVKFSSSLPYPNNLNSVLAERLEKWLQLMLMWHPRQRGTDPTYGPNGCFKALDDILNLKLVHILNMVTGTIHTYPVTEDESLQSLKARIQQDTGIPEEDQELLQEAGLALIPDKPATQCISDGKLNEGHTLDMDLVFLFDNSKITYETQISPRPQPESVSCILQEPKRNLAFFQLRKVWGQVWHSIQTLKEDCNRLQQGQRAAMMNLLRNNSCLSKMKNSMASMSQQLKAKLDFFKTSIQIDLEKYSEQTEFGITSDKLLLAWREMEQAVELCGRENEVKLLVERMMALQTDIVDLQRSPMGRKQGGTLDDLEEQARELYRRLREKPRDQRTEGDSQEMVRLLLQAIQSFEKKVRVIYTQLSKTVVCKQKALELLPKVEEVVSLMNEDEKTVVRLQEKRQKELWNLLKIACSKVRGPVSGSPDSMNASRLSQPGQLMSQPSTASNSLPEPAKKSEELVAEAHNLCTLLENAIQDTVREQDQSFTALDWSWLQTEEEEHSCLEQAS
The settings on record: at 1 µM.

For assay [9], the target named is T4, Inhibitor of nuclear factor kappa-B kinase subunit beta (Homo sapiens). The settings on record: at 10 µM.
Assay [10] deals with Insulin receptor (Homo sapiens) (UniProt P06213). The settings on record: at 1 µM.
Chain of Insulin receptor (Homo sapiens) (P06213 28-758 limits assumed): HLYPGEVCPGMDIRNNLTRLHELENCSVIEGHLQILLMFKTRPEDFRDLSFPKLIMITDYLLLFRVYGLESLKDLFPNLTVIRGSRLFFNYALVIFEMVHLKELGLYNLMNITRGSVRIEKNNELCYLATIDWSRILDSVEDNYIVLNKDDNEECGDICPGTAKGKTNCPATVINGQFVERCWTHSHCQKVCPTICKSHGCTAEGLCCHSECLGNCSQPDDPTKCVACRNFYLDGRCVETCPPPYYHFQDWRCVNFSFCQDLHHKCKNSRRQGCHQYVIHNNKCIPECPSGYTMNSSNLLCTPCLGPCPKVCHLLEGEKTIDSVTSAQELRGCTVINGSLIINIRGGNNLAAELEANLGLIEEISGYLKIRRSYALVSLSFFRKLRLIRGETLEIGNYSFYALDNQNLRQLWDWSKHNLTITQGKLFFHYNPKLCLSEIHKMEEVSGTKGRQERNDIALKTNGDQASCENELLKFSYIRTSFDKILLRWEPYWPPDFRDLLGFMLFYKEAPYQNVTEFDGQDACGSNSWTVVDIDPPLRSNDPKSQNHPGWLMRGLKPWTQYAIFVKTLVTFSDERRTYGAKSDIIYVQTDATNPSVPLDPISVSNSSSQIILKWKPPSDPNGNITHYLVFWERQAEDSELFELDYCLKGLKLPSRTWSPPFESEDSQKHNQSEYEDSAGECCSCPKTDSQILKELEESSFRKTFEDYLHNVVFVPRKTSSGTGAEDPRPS
Chain of Insulin receptor (Homo sapiens) (P06213 763-1382 limits assumed): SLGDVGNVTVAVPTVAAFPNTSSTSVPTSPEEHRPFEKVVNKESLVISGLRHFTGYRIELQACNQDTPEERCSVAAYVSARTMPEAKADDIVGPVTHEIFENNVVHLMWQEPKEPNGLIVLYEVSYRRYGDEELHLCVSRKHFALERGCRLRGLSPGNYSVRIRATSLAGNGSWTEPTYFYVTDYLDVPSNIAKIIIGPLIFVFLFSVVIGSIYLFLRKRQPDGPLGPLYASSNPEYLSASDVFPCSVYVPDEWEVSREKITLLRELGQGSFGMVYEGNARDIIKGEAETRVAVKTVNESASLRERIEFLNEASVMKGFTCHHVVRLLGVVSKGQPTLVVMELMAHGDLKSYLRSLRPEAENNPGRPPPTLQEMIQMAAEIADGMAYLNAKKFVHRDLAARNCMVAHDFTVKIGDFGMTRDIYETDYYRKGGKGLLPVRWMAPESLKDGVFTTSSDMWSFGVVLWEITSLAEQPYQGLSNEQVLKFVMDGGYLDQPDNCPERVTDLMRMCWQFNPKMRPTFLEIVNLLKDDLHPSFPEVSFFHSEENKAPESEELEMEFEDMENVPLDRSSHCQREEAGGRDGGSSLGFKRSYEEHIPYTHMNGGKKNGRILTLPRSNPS

Chain of Insulin-like growth factor 1 receptor (Homo sapiens) (P08069 31-736 limits assumed): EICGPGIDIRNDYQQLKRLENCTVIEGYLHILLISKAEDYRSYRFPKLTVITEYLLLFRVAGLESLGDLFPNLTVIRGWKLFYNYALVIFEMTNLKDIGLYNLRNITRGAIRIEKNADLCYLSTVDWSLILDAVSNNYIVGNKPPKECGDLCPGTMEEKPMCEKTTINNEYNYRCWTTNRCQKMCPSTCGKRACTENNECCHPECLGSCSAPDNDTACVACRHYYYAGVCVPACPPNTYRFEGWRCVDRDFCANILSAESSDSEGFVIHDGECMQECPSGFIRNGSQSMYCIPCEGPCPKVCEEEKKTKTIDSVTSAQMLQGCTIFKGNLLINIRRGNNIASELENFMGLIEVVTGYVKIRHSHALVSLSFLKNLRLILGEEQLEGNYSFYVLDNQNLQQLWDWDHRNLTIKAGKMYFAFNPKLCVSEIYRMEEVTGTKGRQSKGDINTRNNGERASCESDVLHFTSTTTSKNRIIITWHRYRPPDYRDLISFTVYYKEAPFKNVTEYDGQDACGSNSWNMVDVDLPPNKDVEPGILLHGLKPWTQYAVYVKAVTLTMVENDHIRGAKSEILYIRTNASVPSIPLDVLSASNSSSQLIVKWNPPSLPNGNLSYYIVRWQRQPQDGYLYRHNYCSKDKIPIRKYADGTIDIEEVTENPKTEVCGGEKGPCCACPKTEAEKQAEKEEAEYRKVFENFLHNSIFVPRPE
Chain of Insulin-like growth factor 1 receptor (Homo sapiens) (P08069 741-1367 limits assumed): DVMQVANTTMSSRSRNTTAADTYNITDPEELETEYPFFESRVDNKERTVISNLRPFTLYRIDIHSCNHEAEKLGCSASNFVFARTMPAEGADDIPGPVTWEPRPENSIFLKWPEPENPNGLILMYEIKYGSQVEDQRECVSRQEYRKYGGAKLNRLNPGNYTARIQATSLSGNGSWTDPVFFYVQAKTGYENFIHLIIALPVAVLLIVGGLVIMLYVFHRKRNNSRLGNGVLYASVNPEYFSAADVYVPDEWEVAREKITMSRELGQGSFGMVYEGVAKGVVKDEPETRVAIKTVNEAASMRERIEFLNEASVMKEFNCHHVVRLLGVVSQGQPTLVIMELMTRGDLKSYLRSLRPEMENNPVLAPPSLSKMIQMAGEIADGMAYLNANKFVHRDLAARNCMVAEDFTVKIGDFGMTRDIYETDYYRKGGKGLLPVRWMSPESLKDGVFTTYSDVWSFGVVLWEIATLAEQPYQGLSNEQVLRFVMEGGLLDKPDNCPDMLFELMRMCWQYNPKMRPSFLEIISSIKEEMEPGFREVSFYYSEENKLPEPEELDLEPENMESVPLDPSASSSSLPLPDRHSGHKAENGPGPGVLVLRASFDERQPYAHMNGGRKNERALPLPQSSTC

As a reminder, the residual activity is the signal under treatment as a percentage of the control signal. In the case of `O=C1c2ccccc2-[n+]2ccc3c([nH]c4ccccc43)c21`, the residual activity in [1] is 53%; in assay [2], 81%; in assay [3], 78%; in assay [4], 86%; in assay [5], 92%; in assay [6], 108%. Further, the residual activity in assay [7] stood at 108%; in [8] it was 113%; in assay [9] it was 97%; in assay [10], 84%.
